Laboratory results reported in PubChem BioAssay (Tox21).
Values joined by “and” are separate entries in the source; they are usually repeats but may differ in a detail not shown here. Equal values may be shown once. Results filed as inconclusive are left out. Where a call stands in place of a potency, no number is given. The source holds several records for some structures; these can differ, active in one and inactive in another. Active and inactive are the calls of the source. Calls come from the whole dose curve; as a rule, active = well fitted curve in the direction sought with a large enough effect in the repeat runs; inconclusive = weak or mixed curves; inactive = no such curve, though single readings can be large; an effect the other way counts as inactive or inconclusive.

What was measured:
[1] = Human pregnane X receptor (PXR) small molecule agonists, qHTS cell viability counter screen (AID 1346977); note: nearly all actives have a fitted effect of over 50% in size
Outline: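 Fluorescence read-out (CellTiter-Fluor) of viability in PXR-Luc HepG2 cells, multiplexed with the luciferase agonist read. Compounds in DMSO added after 5hr plating; 24hr total exposure at 37C, 5% CO2.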

[2] = Caspase-3/7 induction in HepG2 cells by small molecules, qHTS assay (AID 1346978); note: nearly all actives have a fitted effect of over 15% in size
Outline: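 Wild-type HepG2 cells, 2,000/well, settled 5 hr at 37 C and 5% CO2, then compound-treated for 17 hr; caspase-3/7 activity read by luminescent Caspase-Glo 3/7 after 30 min at room temperature.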

[3] = Caspase-3/7 induction in CHO-K1 cells by small molecules, qHTS cell viability counter screen (AID 1346979); note: nearly all actives have a fitted effect of over 35% in size
Outline: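 CHO-K1 wt, 1,500 cells/well; 5hr pre-incubation 37C/5% CO2; compound pin transfer (DMSO); 16hr exposure; CellTiter-Fluor added, 1hr, fluorescence read.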

[4] = Caspase-3/7 induction in CHO-K1 cells by small molecules, qHTS assay (AID 1346980); note: nearly all actives have a fitted effect of over 15% in size
Outline: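 Wild-type CHO-K1 cells exposed to compounds for 17hr at 37 C, 5% CO2. Caspase-3/7 activity then measured by Caspase-Glo 3/7 luminescence after 30min at room temperature.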

[5] = Caspase-3/7 induction in HepG2 cells by small molecules, qHTS cell viability counter screen (AID 1346981); note: series mostly up to about 92 µM; nearly all actives have a fitted effect of over 30% in size
Outline: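 Multiplexed with the caspase-3/7 assay: HepG2 cells, 16 hr compound treatment, CellTiter-Fluor viability detection by fluorescence.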

[6] = molecular target: Nuclear receptor subfamily 1 group I member 2 (Homo sapiens) (UniProt O75469); experiment: Human pregnane X receptor (PXR) small molecule agonists, qHTS assay (AID 1346982); note: nearly all actives have a fitted effect of over 35% in size; note: potency is the fitted concentration of half-maximal effect
Nuclear receptor subfamily 1 group I member 2 (Homo sapiens), sequence (O75469 whole entry, looked up): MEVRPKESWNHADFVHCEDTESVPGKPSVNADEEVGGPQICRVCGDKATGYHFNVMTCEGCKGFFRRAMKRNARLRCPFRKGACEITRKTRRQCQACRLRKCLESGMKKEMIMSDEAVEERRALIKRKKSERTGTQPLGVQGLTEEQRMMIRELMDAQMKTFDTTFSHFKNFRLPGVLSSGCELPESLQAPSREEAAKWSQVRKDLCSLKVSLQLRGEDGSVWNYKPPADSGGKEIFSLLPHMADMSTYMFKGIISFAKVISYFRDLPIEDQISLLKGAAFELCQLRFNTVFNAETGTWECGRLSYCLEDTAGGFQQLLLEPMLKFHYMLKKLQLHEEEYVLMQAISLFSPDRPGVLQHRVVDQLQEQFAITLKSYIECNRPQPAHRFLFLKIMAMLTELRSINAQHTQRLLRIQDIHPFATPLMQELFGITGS
Outline: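 We seeded PXR-Luc HepG2 cells in assay medium containing 5% charcoal-stripped FBS, added compounds 5 hr later, incubated 24 hr, and read luminescence with ONE-Glo reagent.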

[7] = molecular target: Cytochrome P450 2C19 (Homo sapiens) (UniProt P33261); experiment: Cytochrome P450 Family 2 Subfamily C Member 19 (CYP2C19) small molecule antagonists: luciferase reporter qHTS assay (AID 1671197); note: nearly all actives have a fitted effect of over 65% in size; note: potency is the fitted concentration of half-maximal effect
Cytochrome P450 2C19 (Homo sapiens), sequence (P33261 whole entry, looked up): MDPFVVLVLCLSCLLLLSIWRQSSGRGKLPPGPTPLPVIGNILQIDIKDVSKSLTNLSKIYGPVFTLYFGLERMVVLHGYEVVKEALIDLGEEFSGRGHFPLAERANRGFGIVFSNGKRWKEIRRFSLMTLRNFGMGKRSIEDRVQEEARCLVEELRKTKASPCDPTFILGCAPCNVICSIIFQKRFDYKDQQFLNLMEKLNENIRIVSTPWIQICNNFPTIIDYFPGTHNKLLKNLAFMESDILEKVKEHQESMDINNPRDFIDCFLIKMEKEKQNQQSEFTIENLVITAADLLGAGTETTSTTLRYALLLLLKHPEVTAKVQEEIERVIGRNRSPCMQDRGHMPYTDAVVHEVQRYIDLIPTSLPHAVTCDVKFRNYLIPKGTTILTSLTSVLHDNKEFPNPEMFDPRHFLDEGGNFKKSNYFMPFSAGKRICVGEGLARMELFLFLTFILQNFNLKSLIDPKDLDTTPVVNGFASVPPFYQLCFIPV
Outline: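 Luminescent readout of CYP2C19 activity: luciferin product detected 20 min after adding detection reagent. Before that, compound and enzyme-substrate mix preincubated 10 min at room temperature; NADPH-regenerating system started a 1 h, 37C reaction. Ketoconazole as positive control.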

[8] = molecular target: Cytochrome P450 1A2 (Homo sapiens) (UniProt P05177); experiment: Cytochrome P450 Family 1 Subfamily A Member 2 (CYP1A2) small molecule antagonists: luciferase reporter qHTS assay (AID 1671199); note: nearly all actives have a fitted effect of over 50% in size; note: potency is the fitted concentration of half-maximal effect
Cytochrome P450 1A2 (Homo sapiens), sequence (P05177 whole entry, looked up): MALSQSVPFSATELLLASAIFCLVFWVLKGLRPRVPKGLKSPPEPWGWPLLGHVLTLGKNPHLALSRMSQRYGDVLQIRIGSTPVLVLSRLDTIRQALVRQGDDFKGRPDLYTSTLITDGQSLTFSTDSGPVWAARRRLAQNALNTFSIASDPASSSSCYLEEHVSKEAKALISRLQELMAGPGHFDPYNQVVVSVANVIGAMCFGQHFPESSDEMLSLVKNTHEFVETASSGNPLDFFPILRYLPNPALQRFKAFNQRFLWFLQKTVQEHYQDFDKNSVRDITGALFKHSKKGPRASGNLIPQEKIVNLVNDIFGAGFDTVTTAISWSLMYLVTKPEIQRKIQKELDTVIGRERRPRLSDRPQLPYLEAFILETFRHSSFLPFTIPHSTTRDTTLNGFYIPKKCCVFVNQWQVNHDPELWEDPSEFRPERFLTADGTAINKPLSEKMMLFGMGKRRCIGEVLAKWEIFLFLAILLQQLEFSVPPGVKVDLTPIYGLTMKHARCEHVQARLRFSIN
Outline: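 CYP1A2 turnover of a luminogenic substrate was quantified after 1 h with NADPH regeneration at room temperature. Furafylline served as positive control.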

[9] = molecular target: Voltage-gated inwardly rectifying potassium channel KCNH2 (Homo sapiens) (UniProt Q12809); experiment: Human Ether-a-go-go-Related Gene (hERG) channel small molecule antagonists: fluorescence cell-based qHTS assay (AID 1671200); note: nearly all actives have a fitted effect of over 50% in size; note: potency is the fitted concentration of half-maximal effect
Voltage-gated inwardly rectifying potassium channel KCNH2 (Homo sapiens), sequence (Q12809 whole entry, looked up): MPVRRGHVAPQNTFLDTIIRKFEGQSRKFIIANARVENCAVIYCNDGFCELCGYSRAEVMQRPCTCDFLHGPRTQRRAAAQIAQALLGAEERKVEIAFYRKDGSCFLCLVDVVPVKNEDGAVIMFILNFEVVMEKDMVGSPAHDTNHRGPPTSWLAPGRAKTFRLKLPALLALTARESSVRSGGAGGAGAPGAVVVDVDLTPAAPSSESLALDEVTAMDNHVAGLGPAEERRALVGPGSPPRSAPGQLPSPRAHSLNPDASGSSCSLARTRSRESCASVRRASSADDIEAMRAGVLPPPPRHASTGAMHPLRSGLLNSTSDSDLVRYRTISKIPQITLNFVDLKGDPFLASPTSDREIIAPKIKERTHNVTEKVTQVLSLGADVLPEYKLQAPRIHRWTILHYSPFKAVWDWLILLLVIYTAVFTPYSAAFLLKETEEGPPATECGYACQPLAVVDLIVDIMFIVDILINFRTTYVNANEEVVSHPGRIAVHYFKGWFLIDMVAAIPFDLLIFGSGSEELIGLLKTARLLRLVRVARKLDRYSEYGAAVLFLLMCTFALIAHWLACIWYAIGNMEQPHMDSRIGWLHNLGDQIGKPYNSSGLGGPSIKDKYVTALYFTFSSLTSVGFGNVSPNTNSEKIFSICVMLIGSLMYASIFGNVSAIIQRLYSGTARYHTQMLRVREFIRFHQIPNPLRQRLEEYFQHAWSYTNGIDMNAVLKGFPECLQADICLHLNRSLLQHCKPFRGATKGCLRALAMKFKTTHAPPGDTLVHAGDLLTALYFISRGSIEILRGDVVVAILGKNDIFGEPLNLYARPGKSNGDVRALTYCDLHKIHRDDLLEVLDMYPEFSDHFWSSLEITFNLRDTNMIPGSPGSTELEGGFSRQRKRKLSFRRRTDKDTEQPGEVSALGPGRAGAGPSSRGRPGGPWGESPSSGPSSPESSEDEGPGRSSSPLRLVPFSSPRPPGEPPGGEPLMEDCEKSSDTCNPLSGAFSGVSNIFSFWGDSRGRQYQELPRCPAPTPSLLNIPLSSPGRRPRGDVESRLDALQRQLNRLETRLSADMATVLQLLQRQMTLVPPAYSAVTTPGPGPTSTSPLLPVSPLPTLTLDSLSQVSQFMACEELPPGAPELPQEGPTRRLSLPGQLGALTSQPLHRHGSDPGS
Outline: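 Read-out: thallium influx as a surrogate for potassium, tracked as fluorescence (480 nm ex/540 nm em) every second for 2 min after Stimulus Buffer addition in dye-loaded hERG-U2OS cells.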

[10] = molecular target: Cytochrome P450 3A4 (Homo sapiens) (UniProt P08684); experiment: Cytochrome P450 Family 3 Subfamily A Member 4 (CYP3A4) small molecule antagonists: luciferase reporter qHTS assay (AID 1671201); note: series mostly up to about 120 µM; nearly all actives have a fitted effect of over 50% in size
Cytochrome P450 3A4 (Homo sapiens), sequence (P08684 whole entry, looked up): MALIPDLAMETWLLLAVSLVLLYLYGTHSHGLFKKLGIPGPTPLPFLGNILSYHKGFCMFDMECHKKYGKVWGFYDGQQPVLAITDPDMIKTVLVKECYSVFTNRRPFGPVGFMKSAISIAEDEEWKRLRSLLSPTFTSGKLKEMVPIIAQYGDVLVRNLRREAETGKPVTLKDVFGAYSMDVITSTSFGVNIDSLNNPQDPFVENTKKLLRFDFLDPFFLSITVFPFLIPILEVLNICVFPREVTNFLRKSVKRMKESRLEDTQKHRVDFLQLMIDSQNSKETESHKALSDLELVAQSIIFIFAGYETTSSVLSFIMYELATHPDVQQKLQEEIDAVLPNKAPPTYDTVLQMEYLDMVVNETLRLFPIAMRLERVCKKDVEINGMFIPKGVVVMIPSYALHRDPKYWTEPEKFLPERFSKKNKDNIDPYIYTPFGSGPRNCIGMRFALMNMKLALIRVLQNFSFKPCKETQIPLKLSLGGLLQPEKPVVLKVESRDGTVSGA
Outline: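 Luminescent readout (RLU) proportional to CYP3A4 activity, from luciferin generated off a proluciferin substrate. Enzyme–substrate mix plus compound 10 min at room temp, NADPH regeneration 1 h, detection reagent 20 min.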

[11] = molecular target: Cytochrome P450 2C9 (Homo sapiens) (UniProt P11712); experiment: Cytochrome P450 Family 2 Subfamily C Member 9 (CYP2C9) small molecule antagonists: luciferase reporter qHTS assay (AID 1671198); note: nearly all actives have a fitted effect of over 50% in size; note: potency is the fitted concentration of half-maximal effect
Cytochrome P450 2C9 (Homo sapiens), sequence (P11712 whole entry, looked up): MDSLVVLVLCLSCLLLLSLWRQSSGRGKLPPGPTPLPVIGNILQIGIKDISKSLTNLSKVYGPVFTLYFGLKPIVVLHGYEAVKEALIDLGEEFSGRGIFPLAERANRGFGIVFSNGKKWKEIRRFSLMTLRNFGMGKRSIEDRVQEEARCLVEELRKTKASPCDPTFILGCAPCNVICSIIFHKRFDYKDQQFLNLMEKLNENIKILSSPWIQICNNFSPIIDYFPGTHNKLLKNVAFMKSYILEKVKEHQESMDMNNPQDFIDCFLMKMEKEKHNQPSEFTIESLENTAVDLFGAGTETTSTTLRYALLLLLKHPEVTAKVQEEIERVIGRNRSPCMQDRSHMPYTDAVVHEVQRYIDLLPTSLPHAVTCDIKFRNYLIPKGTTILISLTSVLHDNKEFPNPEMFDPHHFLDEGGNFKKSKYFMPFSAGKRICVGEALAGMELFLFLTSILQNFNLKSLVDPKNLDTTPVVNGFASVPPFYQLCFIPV
Outline: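 P450-Glo proluciferin substrate with CYP2C9 enzyme; 10 min RT preincubation, then NADPH regeneration 1 h at 37C; luciferin detection reagent 20 min RT, luminescence in relative luminescence units.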

[12] = molecular target: Nuclear receptor subfamily 1 group I member 2 (Rattus norvegicus) (UniProt Q9R1A7); experiment: Rat pregnane X receptor (rPXR) activation by small molecules, qHTS assay (AID 1346983); settings: rPXR luciferase reporter cells, One-Glo luminescence, 24 h; stronger effect = higher value; note: nearly all actives have a fitted effect of over 20% in size
Nuclear receptor subfamily 1 group I member 2 (Rattus norvegicus), sequence (Q9R1A7 whole entry, looked up): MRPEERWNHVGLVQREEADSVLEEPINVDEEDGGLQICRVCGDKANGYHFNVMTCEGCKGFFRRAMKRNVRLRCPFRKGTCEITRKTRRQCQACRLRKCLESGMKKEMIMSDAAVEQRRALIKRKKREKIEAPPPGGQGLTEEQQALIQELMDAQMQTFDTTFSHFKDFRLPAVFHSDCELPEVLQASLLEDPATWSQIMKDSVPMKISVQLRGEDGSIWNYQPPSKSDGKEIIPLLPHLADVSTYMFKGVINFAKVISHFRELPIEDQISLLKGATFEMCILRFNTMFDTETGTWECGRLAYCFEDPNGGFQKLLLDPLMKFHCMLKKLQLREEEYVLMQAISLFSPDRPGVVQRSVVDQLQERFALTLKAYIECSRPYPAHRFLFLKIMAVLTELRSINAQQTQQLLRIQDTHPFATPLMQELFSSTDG
Outline: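 Cell-based rPXR activation assay: rPXR cells, 2,000 per well, rested 5hr at 37 C, then exposed to compounds in DMSO for 24 hr at 37 C. Luciferase activity read by One-Glo luminescence after 30 min at room temperature.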

[13] = molecular target: Nuclear receptor subfamily 1 group I member 2 (Homo sapiens) (UniProt O75469); experiment: Human pregnane X receptor (PXR) activation by small molecules, qHTS assay (AID 1346985); note: nearly all actives have a fitted effect of over 40% in size; note: potency is the fitted concentration of half-maximal effect
Outline: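 DPX-2 cells (HepG2 co-transfected with a PXR response element and a CYP3A4-promoter luciferase construct) were seeded at 2,000 per well, rested 5 hr at 37C, then exposed to DMSO-dissolved compounds for 24 hr. Activation was read as luciferase luminescence.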

[14] = molecular target: Nuclear receptor subfamily 1 group I member 2 (Homo sapiens) (UniProt O75469); experiment: CYP3A4 induction through human pregnane X receptor (PXR) by small molecules, qHTS assay (AID 1346984); note: nearly all actives have a fitted effect of over 40% in size
Outline: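 qHTS, concentration-response format: HepG2 DPX-2 line, PXR/CYP3A4-luc. Exposure 24 h, 37C. Substrate Luciferin-IPA 3uM final, 3 h. Detection One-Glo, 30 min RT.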

[15] = molecular target: Cytochrome P450 2D6 (Homo sapiens) (UniProt P10635); experiment: Cytochrome P450 Family 2 Subfamily D Member 6 (CYP2D6) small molecule antagonists: luciferase reporter qHTS assay (AID 1671196); note: nearly all actives have a fitted effect of over 50% in size; note: potency is the fitted concentration of half-maximal effect
Cytochrome P450 2D6 (Homo sapiens), sequence (P10635 whole entry, looked up): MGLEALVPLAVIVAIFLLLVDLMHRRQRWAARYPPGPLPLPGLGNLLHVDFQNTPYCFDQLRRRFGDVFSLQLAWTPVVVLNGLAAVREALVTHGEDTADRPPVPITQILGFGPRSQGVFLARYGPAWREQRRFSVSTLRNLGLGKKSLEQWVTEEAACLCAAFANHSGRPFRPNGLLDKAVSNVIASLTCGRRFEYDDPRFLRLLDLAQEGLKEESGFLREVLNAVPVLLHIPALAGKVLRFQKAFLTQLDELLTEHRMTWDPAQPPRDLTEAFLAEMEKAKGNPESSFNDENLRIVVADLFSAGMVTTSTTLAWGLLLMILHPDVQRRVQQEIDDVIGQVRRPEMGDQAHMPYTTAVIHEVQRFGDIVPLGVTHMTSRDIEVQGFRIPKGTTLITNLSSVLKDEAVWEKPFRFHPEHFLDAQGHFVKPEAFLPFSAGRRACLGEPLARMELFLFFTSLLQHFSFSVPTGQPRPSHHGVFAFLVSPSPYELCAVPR
Outline: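 Luminescence (RLU), read 20 min after detection reagent, indicated CYP2D6 conversion of proluciferin to luciferin during a 1 h NADPH-dependent reaction at room temperature.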

| Structure (SMILES) | Potency [1] | Potency [2] | Potency [3] | outcome [4] | Potency [5] | Potency [6] | Potency [7] | Potency [8] | Potency [9] | Potency [10] | Potency [11] | max activation [12] | Potency [13] | Potency [14] | Potency [15] |
| --- | --- | --- | --- | --- | --- | --- | --- | --- | --- | --- | --- | --- | --- | --- | --- |
| CCc1cccc2c(CCO)c[nH]c12 | inactive | inactive | inactive | inactive | inactive | inactive | 17.4 µM (active) | 7.76 µM (active) | inactive | inactive |  |  |  |  |  |
| NS(=O)(=O)c1cc2c(cc1Cl)NC(C1CC3C=CC1C3)NS2(=O)=O (stereo not given) | inactive | inactive | inactive | inactive | inactive | inactive |  |  | inactive |  | 12.3 µM (active) |  |  |  |  |
| Cc1nc2c([nH]1)c(=O)n(C)c(=O)n2Cc1ccco1 | inactive | inactive | inactive | inactive | inactive | inactive | inactive |  | inactive | inactive | inactive |  |  |  |  |
| COc1cc(C(=O)N2CCCCCCC2)cc(OC)c1OC | inactive | inactive | inactive | inactive | inactive |  | 21.9 µM (active) | inactive | inactive |  | inactive | -0.931% (inactive) | 15.8 µM (active) |  |  |
| O=C(O)c1ccccc1OP(=O)(O)O | inactive | inactive | inactive | inactive | inactive | inactive | inactive | 27.5 µM (active) | inactive | inactive | inactive |  |  |  |  |
| CCCC(=O)O[C@]1(C(=O)CO)CC[C@H]2[C@@H]3CCC4=CC(=O)CC[C@]4(C)[C@H]3[C@@H](O)C[C@@]21C | inactive | inactive | inactive | inactive | inactive |  | inactive | inactive | inactive |  | inactive | 8.95% (inactive) | inactive | inactive | inactive |
| CCC(C)C1CCCCC1=O (stereo not given) | inactive | inactive | inactive | inactive | inactive | inactive | inactive | inactive | inactive | inactive | inactive |  |  |  | inactive |
| CCSC(=O)N(CC(C)C)CC(C)C | inactive | inactive | inactive | inactive | inactive | inactive | inactive | inactive | inactive | inactive | inactive |  |  |  |  |
| CN(C)CCCSc1ccccc1NC(=O)/C=C/c1ccccc1 | inactive | inactive | inactive | inactive | inactive |  | 38.9 µM (active) | inactive | inactive | inactive | inactive | 2.69% (inactive) |  | inactive | 0.389 µM (active) |
| CC/C=C\CC/C=C/CO | inactive | inactive | inactive | inactive | inactive | inactive | inactive |  | inactive | inactive | inactive |  |  |  |  |
| CCCCCCCCS(=O)(=O)Cl | inactive | inactive | inactive | inactive | inactive | inactive | inactive | inactive | inactive | inactive | 32 µM (active) |  |  |  |  |
| CO[C@]12C[C@@H](COC(=O)c3cncc(Br)c3)CN(C)[C@@H]1Cc1cn(C)c3cccc2c13 | inactive | inactive | inactive | inactive | inactive | inactive | 2.45 µM (active) |  | 1.07 µM (active) |  | inactive |  |  |  | 0.0692 µM (active) |
| CCOC(=O)c1c(C)n(C)c2ccc(O)cc12 | inactive | inactive | inactive | inactive | inactive |  | 7.76 µM (active) | 0.512 µM (active) | inactive |  |  | -1.63% (inactive) | inactive | inactive |  |
| Cn1c(N)c(N=O)c(=O)n(C)c1=O | inactive | inactive | inactive | inactive | inactive | inactive | 58.2 µM (active) | inactive | inactive | inactive | inactive |  |  |  |  |
| CCCCOCCOCCOCCCC | inactive | inactive | inactive | inactive | inactive | inactive | inactive | inactive | inactive | inactive | inactive |  |  |  | inactive |
| COC(=O)c1c(Cl)c(Cl)c(C(=O)OC)c(Cl)c1Cl | inactive | inactive | inactive | inactive | inactive | 21.7 µM (active) | 28.3 µM (active) and 15.9 µM (active) | 317 nM (active) and 154 nM (active) |  | inactive | inactive |  |  |  | inactive and 31.7 µM (active) |
| O=C1CCCC(=O)C1 | inactive | inactive | inactive | inactive | inactive | inactive | inactive |  | inactive | inactive |  |  |  |  |  |
| CCCCOCCOCCOCc1cc2c(cc1CCC)OCO2 | inactive | inactive | inactive | inactive | inactive |  |  |  |  |  |  | -0.229% (inactive) |  |  |  |
| C[N+](C)(C)CC(O)CC(=O)[O-] (stereo not given) | inactive | inactive | inactive | inactive | inactive |  | inactive | inactive | inactive | inactive | inactive | 7.16% (inactive) |  |  |  |
| Oc1ccc(C2CNCCc3c2cc(O)c(O)c3Cl)cc1 (stereo not given) | inactive | inactive | inactive | inactive | inactive | inactive |  | inactive | inactive | inactive |  |  |  |  |  |
